Hit rate of the full screen: of about 2,100 compounds, about 760 (36%) were called active. Only a sample is shown. A number with no mark means an inactive call.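 The calls were made as follows: active = thallium-flux fluorescence traces judged by eye to show enhanced or reduced glutamate response, manual score 1 or -1, so both directions (some results past the limit were not filed as active); inactive = the rest, including fluorescent or raised-baseline compounds.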
Experiment: non-GIRK thallium flux modulation in mGlu8 cells, confirmation, counter-screen for GIRK activator project, cell-based, HEK-293 rmGlu8, no GIRK (AID 623868);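 also: extra codes mark interference with 3 for fluorescent and 4 for baseline rise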
Conditions: thallium flux fluorescence, at 10 µM, actives lie on both sides, codes: 1 enhancer, -1 blocker, 0 none, thallium stimulus containing EC20 glutamate

Row | SMILES | manual score
1 | O=c1oc(-c2ccc(Br)o2)nc2ccccc12 | 0
2 | COCCCNc1c2c3c(cccc3[nH]c1=O)C(=O)c1ccccc1-2 | 3
3 | O=C(CNC1CCCCCC1)Nc1ccc(N2CCCC2)cc1 | 0
4 | Fc1cccc2sc(Nc3nnc(-c4ccccc4)o3)nc12 | 1 (active)
5 | CCCCCCN1C2=NCCN2c2ccccc21 | 0
6 | CC(/C=N/n1c(C2CCCCC2)n[nH]c1=S)=C\c1ccccc1 | 1 (active)
7 | CCOc1ccccc1C1CC(=O)NC(SCC)=C1C#N (configuration not stated) | 0
8 | Cn1cc(S(=O)(=O)Nc2ccc(F)cc2F)c(=O)n(C)c1=O | 0
9 | COc1ccc(Cn2nnnc2C(c2ccc(F)cc2)N2CCN(C3CCCC3)CC2)cc1 (configuration not stated) | 0
10 | COc1ccccc1N(C)S(=O)(=O)c1ccc(C(=O)N(CC(N)=O)C(C)C)cc1 | 0
11 | Cc1ccc(C(=O)CC(=O)COc2ccc(Cl)cc2)cc1 | 0
12 | CCN(CC)C(=S)NC(=O)c1ccc(Cl)cc1Cl | 1 (active)
13 | COc1ccccc1-c1ccc(NC2CCCC2)nn1 | -1 (active)
14 | CCCn1c(=O)c2ccccc2n2c(SCCOc3ccccc3F)nnc12 | -0.5
15 | Cc1ccc(NC(=O)Cn2cccc2)cc1Cl | 0
16 | CCSc1nnc(NC(=O)CC)s1 | 0
17 | S=C(Nc1cccc(Cl)c1)Nc1ccccc1Oc1ccccc1 | 0
18 | Cc1ccc2cccc(S(=O)(=O)N3CCN(c4ccccc4F)CC3)c2n1 | 0
19 | O=C(NC(=S)N1CCN(c2c(Cl)cccc2[N+](=O)[O-])CC1)c1cccs1 | 1 (active)
20 | CCc1cccc(NC(=O)CCSCCC(=O)Nc2cccc(CC)c2)c1 | 0
21 | O=C(O)CC/C(=C\c1cc([N+](=O)[O-])ccc1Cl)c1nc2ccccc2s1 | -1 (active)
22 | Cc1ccc(C(=O)NNC(=S)Nc2cccc3ccccc23)s1 | 1 (active)
23 | O=C(NC(=S)N1CCCc2ccccc21)c1ccc([N+](=O)[O-])cc1 | 1 (active)
24 | O=C(Cc1cccs1)Nc1cccnc1 | 0
25 | O=C(NC(=S)N1CCN(c2ccc([N+](=O)[O-])cc2)CC1)c1ccc(F)cc1 | 1 (active)
26 | O=C(CC(=O)c1ccccc1O)c1cccc(F)c1 | 1 (active)

Row | SMILES | manual score
27 | CC(C)COc1ccc(Cc2cnc(N)nc2N)cc1 | 0
28 | O=C(NC(=S)Nc1ccccn1)c1ccco1 | 1 (active)
29 | CS(=O)(=O)N(CCc1ccccc1)CC(=O)NCc1ccc2c(c1)OCO2 | 0
30 | COC(=O)c1ccccc1NC(=S)NC(=O)COc1ccccc1 | 1 (active)
31 | CCOc1ccc(NC(=O)Cn2nnc(-c3ccccc3F)n2)cc1 | 0
32 | CC(C)Cc1nnc(NC(=O)CSc2nc(=O)cc(N)n2-c2ccccc2)s1 | 0
33 | COc1ccc(NC(=S)SC)cc1OC | 0
34 | Cc1ccc2c(c1)NC(=O)CC(c1ccccc1)=N2 | 0
35 | CCn1c(-c2cc3ccccc3cc2O)n[nH]c1=S | 0
36 | CC(C)(C)c1ccc(C(=O)NC(=S)Nn2cnnc2)cc1 | 0
37 | CCc1cc(C(N)=O)c(NC(=O)c2ccc(OC)cc2)s1 | 0
38 | COCC(=O)/C=C1\Sc2ccccc2N1C | 0
39 | CCOC(=O)N/N=C/c1c(C)nn(-c2ccccc2Cl)c1Cl | 0
40 | COc1cccc(-n2c(SCC(=O)NCCC3=CCCCC3)nc3n[nH]c(C)c3c2=N)c1 | 0
41 | CCOc1ccccc1NC(=O)CSc1nnc(-c2ccco2)n1Cc1ccco1 | -1 (active)
42 | COC(=O)c1c(NC(=O)CSc2nnc(-c3cccnc3)n2Cc2ccco2)sc(C)c1C | -1 (active)
43 | Cc1ccc(/C=N/NC(=S)N2CCOCC2)cc1 | 1 (active)
44 | CC1CCN(c2ccccc2NC(=S)NC(=O)c2cccs2)CC1 | 1 (active)
45 | Cc1ccc(-c2c(C)sc(NC(=O)C3C4CCC(O4)C3C(=O)O)c2C(=O)OC(C)C)cc1 (configuration not stated) | 0
46 | CCCCN(C)S(=O)(=O)c1ccc(C(=O)Nc2nnc(-c3cccs3)o2)cc1 | 1 (active)
47 | Cc1cc(NC(=O)CSc2nc3ccsc3c(=O)n2NC(=O)c2ccccc2)no1 | 0
48 | COc1ccc(CCC(=O)NCc2cnn(C)c2)cc1 | 0
49 | Cc1ccc(C2C3=C(NCCN=C3c3ccccc3)C(=O)N2c2ccccc2)cc1 (configuration not stated) | 0
50 | COc1ccc(C(C)n2c(C)c3c(C)nnc(C)c3c2C)cc1 (configuration not stated) | 0
51 | Cc1c(C#N)c2ccccc2n1CC(=O)O | 0
52 | CC(C)(C)C(=O)NC(=S)NNC(=O)c1sc2ccccc2c1Cl | 1 (active)

— PubChem BioAssay AID623868 (Vanderbilt High Throughput Screening Facility, 2012)
